Experimental data reported in PubChem BioAssay (NCATS).
Records with an inconclusive call do not appear. Values without a mark were called inactive. Activity calls are given as the source filed them. Calls come from the whole dose curve; as a rule, active = well fitted inhibition curve with a large enough effect; inconclusive = small, poorly fitted or top-dose-only effect; inactive = no such curve, though single readings can be large or run the other way.

assay: Confirmatory screen NINDS Rhodamine qHTS for Zika virus inhibitors (AID 1347161); details: purified enzyme assay, Rhodamine110 substrate fluorescence, 15 min; series mostly up to 114 µM; activity change, negative = inhibition: at the top concentration;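 note: purified Zika NS2B-NS3 protease with linked NS2B cofactor domain and Rhodamine110 peptide substrate; plate controls were no-inhibitor control for no effect and no-enzyme control for full effect; nearly all actives have a fitted effect of over 60% in size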
In short: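 Kinetic fluorescence (Ex 480 nm, Em 540 nm) over 15 min with 1.5 microM Rhodamine110 peptide and 25 nM linked protease.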

| SMILES | activity change, negative = inhibition |
| --- | --- |
| COC(=O)CCC(=O)OC[C@]1(C)CCC[C@@]2(C)C3CC[C@]4(C)C=CC3(CCC12)C4 (some centres not stated) | -17% [at 64.7 µM] |
| Nc1ncnc2c([C@@H]3N[C@H](CO)[C@@H](O)[C@H]3O)c[nH]c12 | -27.3% |
| CCCCc1ccc(C(=O)Nc2cc(-c3ccc(Cl)cc3)nn2-c2ccc(Cl)cc2)cc1 | -17.8% |

assay: Tertiary RLuc qRT-PCR qHTS assay for Zika virus inhibitors (AID 1347169); details: infected Vero cells, reporter luminescence, 48-72 h; series mostly up to 26.6 µM; activity change, negative = inhibition: at the top concentration; note: nearly all actives have a fitted effect of over 55% in size; note: potency is the fitted concentration of half-maximal effect; for activity change, negative = inhibition: top concentration of the series differs between compounds; % is set by controls: 0 for no effect and ±100 for the full control effect
In short: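 Orthogonal cell-based readout: luminescence measured 1-1.5 hrs after adding live-cell Renilla substrate to Vero cells that had been infected with ZIKV-RLuc (MOI 1-2) post-compound, incubated 48-72 hrs at 37 degrees C.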

| SMILES | activity change, negative = inhibition | Potency |
| --- | --- | --- |
| CC(C)CC(=O)OC1OC=C(CO[C@@H]2O[C@H](CO)[C@@H](O)[C@H](O)[C@H]2O)C2CC(O)C(O)(CO)C12 (some centres not stated) | 26.4% |  |
| Cc1cc(=O)oc2c(C=O)c(O)ccc12 | -53.5% [at 45.9 µM] |  |
| O=C1OCc2cc3cccc(O[C@@H]4O[C@H](CO)[C@@H](O)[C@H](O)[C@H]4O)c3c(O)c21 | 10.6% |  |
| O=[N+]([O-])c1cccc2[nH]c(CNc3nc(N4CCOCC4)nc4c3ncn4-c3ccsc3)nc12 |  | 117 nM (active) |
